For eight compounds, outcome and AC50 results are on record in PubChem BioAssay (EPA / NIEHS).

For test [1], the target named is human Peroxisome Proliferator-activated Receptor alpha (PPARa), PPARA (gene 5465) (UniProt Q07869). Description: ATG_PPARa_TRANS: Attagene TRANS-FACTORIAL HepG2 Assay for human Peroxisome Proliferator-activated Receptor alpha (PPARa) (AID 2283001). Summed up: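 Gain-of-signal endpoint: reporter mRNA induction relative to DMSO, detected by fluorescent RT-PCR and capillary electrophoresis. HepG2 cells transiently carried GAL4-UAS-driven reporter units plus NR-Gal4 fusion; exposure lasted 24 h.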
human Peroxisome Proliferator-activated Receptor alpha (PPARa), PPARA (gene 5465), sequence (Q07869 whole entry, looked up, the tested form may be a part): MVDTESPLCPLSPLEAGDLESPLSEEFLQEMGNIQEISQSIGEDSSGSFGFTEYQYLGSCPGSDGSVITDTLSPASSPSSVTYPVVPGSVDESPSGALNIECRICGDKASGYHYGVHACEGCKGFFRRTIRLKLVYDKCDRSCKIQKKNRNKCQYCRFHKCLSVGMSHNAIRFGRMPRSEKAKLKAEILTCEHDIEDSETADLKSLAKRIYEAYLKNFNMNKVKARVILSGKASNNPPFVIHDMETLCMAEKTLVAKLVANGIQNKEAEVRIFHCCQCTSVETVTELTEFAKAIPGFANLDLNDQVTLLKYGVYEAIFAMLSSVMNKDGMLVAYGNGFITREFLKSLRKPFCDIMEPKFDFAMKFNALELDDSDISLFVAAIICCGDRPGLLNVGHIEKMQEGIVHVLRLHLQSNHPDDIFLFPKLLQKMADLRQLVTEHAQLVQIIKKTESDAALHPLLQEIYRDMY

For test [2], the target named is Nuclear receptor subfamily 1 group I member 2 (Homo sapiens) (UniProt O75469). Description: ATG_PXR_TRANS: Attagene TRANS-FACTORIAL HepG2 Assay for human Pregnane X Receptor (PXR) (AID 2283008). An outline of the steps: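 HepG2 cells transiently transfected with multiple reporter units, here a PXR-GAL4 chimera driving a GAL4-UAS reporter; 24 h compound exposure. Reporter mRNA measured by RT-PCR, FAM labelling and capillary electrophoresis; gain of signal fitted against DMSO baseline.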
Nuclear receptor subfamily 1 group I member 2 (Homo sapiens), sequence (O75469 whole entry, looked up, the tested form may be a part): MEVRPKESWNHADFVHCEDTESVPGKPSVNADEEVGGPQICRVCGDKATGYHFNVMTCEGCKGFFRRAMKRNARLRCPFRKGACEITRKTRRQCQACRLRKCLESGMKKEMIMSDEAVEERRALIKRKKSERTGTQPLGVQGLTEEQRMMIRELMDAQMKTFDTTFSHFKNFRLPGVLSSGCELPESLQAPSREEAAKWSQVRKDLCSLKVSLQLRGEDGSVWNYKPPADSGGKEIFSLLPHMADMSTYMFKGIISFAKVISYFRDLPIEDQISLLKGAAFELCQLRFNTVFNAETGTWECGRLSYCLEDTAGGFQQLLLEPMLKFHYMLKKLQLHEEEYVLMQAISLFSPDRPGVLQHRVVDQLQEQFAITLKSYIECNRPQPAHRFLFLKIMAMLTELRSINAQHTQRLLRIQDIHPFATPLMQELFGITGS

Test [3] concerns the target human Peroxisome Proliferator-activated Receptor delta (PPARd), PPARD (gene 5467) (UniProt Q03181). Description: ATG_PPARd_TRANS: Attagene TRANS-FACTORIAL HepG2 Assay for human Peroxisome Proliferator-activated Receptor delta (PPARd) (AID 2283002). An outline of the steps: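 Measured quantity: GAL4-UAS reporter transcript induction in HepG2 after 24 h chemical dosing, with NR-Gal4 chimeras supplied by transient transfection. Detection by RT-PCR and capillary electrophoresis; upward fit against DMSO.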

Read-out in test [4]: Intercellular Adhesion Molecule 1 (ICAM1), ICAM1 (gene 3383)
Description: BSK_3C_ICAM1: BioMAP Diversity Plus: 3C Assay for Intercellular Adhesion Molecule 1 (ICAM1) Biomarker Activity (AID 2283003; active = hit-call score of the fitted dose curve at least 0.9, where 1 is the maximum; inactive = score below 0.9). The following applies: primary human endothelial cells (HUVEC); actives raise or lower the signal. An outline of the steps:
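HUVEC primary cells stimulated under 3C conditions; ICAM1 measured by ELISA 24 h after compound dosing. Curves fitted bidirectionally against the DMSO baseline. Overt cytotoxicity checked by SRB staining of parallel cultures.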

A short description of test [5]: BSK_3C_Proliferation: Cell Proliferation Assessment in the BioMAP Diversity Plus: 3C Assay (AID 2283006; active = hit-call score of the fitted dose curve at least 0.9, where 1 is the maximum; inactive = score below 0.9;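 also: potency may reflect either rise or fall in cell number versus DMSO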). The following applies: primary human endothelial cells (HUVEC). Summed up:
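Subconfluent HUVEC (3C system) cultured with chemical; relative cell number read at 48 h by sulforhodamine B total-protein staining (0.1% SRB after 10% TCA fixation, 560 nm). Bidirectional fit relative to DMSO.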

For test [6], the target named is Peroxisome proliferator-activated receptor gamma (Homo sapiens) (UniProt P37231). As to the kind of experiment: ATG_PPARg_TRANS: Attagene TRANS-FACTORIAL HepG2 Assay for human Peroxisome Proliferator-activated Receptor-gamma (PPARg) (AID 2283007). Summed up: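 Endpoint reflects upward reporter mRNA change versus DMSO controls. Setup: transiently transfected HepG2, GAL4-UAS reporters driven by chimeric NR-Gal4, 24 h incubation, RT-PCR with capillary electrophoresis read-out.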
Peroxisome proliferator-activated receptor gamma (Homo sapiens), sequence (P37231 whole entry, looked up, the tested form may be a part): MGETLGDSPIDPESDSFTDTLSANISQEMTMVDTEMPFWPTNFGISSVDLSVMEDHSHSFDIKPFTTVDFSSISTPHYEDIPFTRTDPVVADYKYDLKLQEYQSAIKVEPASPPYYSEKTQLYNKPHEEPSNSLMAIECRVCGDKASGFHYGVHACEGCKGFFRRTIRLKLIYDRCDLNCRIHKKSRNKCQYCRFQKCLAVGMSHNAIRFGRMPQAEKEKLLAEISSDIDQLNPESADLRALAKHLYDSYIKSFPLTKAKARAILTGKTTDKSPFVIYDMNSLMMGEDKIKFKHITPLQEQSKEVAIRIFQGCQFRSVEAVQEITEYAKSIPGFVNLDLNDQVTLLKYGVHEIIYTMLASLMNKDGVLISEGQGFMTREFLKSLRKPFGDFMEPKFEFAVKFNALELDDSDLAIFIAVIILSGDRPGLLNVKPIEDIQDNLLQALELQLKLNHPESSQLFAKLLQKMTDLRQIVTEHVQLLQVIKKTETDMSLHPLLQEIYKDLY

The target of test [7] is human RAR-related Orphan Receptor beta (RORb), RORB (gene 6096) (UniProt Q92753). Description: ATG_RORb_TRANS: Attagene TRANS-FACTORIAL HepG2 Assay for human RAR-related Orphan Receptor beta (RORb) (AID 2283010). An outline of the steps: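 HepG2 cells transiently transfected with GAL4-UAS reporter units expressing chimeric NR-Gal4 protein; reporter mRNA measured 24 h after dosing by RT-PCR, 6-FAM labelling and capillary electrophoresis. Gain-of-signal fitted relative to DMSO baseline.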
human RAR-related Orphan Receptor beta (RORb), RORB (gene 6096), sequence (Q92753 whole entry, looked up, the tested form may be a part): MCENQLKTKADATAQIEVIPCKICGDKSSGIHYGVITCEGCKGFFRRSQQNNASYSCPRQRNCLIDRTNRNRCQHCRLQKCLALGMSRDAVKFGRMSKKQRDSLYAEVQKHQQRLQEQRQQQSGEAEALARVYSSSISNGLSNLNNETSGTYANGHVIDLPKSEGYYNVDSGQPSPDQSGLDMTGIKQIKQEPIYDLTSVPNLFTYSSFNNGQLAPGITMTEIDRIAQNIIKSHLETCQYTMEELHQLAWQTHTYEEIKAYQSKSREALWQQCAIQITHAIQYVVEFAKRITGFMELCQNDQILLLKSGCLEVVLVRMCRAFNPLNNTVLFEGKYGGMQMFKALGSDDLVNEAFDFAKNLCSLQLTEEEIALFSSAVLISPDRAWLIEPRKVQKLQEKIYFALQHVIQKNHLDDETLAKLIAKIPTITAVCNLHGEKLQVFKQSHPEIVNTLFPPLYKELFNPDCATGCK

Read-out in test [8]: E-selectin (Homo sapiens) (UniProt P16581)
As to the kind of experiment: BSK_3C_Eselectin: BioMAP Diversity Plus: 3C Assay for Eselectin Biomarker Activity (AID 2283015; active = hit-call score of the fitted dose curve at least 0.9, where 1 is the maximum; inactive = score below 0.9). The following applies: primary human endothelial cells (HUVEC); actives raise or lower the signal. Summed up:
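Human vascular endothelium from umbilical vein is exposed to test chemicals for 24 h. E-selectin levels are read by ELISA and compared with DMSO controls.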

Read-out in test [9]: Interleukin-1 alpha (IL1a), IL1A (gene 3552)
Description: BSK_BE3C_IL1a: BioMAP Diversity Plus: BE3C Assay for Interleukin-1 alpha (IL1a) Biomarker Activity (AID 2283016; active = hit-call score of the fitted dose curve at least 0.9, where 1 is the maximum; inactive = score below 0.9). Particulars: primary human bronchial epithelial cells; actives raise or lower the signal. An outline of the steps: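 Human primary bronchial epithelial cells, 24 h chemical exposure; IL-1a quantified by ELISA, fitted bidirectionally against DMSO. Cytotoxicity assessed in parallel by SRB total-protein staining at the time of measurement.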

Read-out in test [10]: Monocyte Chemoattractant Protein-1 (MCP1), CCL2 (gene 6347)
Description: BSK_3C_MCP1: BioMAP Diversity Plus: 3C Assay for Monocyte Chemoattractant Protein-1 (MCP1) Biomarker Activity (AID 2283017; active = hit-call score of the fitted dose curve at least 0.9, where 1 is the maximum; inactive = score below 0.9). Particulars: primary human endothelial cells (HUVEC); actives raise or lower the signal. An outline of the steps: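 Endothelial cells from human umbilical vein are dosed with chemical, cultured 24 h, then assayed for MCP-1 by ELISA; both increases and decreases are modelled against DMSO controls.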

Read-out in test [11]: Monocyte Chemoattractant Protein-1 (MCP1), CCL2 (gene 6347)
As to the kind of experiment: BSK_4H_MCP1: BioMAP Diversity Plus: 4H Assay for Monocyte Chemoattractant Protein-1 (MCP1) Biomarker Activity (AID 2283018; active = hit-call score of the fitted dose curve at least 0.9, where 1 is the maximum; inactive = score below 0.9). The following applies: primary human endothelial cells (HUVEC); actives raise or lower the signal. Summed up: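 Human umbilical vein endothelial cells (4H system) exposed to chemicals for 24 h in 96-well format. MCP-1 measured by ELISA; bidirectional fitting against DMSO, with SRB total-protein staining in parallel cultures for cytotoxicity.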

Read-out in test [12]: Human Leukocyte Antigen - DR isotype (HLADR), HLA-DRA (gene 3122)
As to the kind of experiment: BSK_3C_HLADR: BioMAP Diversity Plus: 3C Assay for Human Leukocyte Antigen - DR isotype (HLADR) Biomarker Activity (AID 2283019; active = hit-call score of the fitted dose curve at least 0.9, where 1 is the maximum; inactive = score below 0.9). The following applies: primary human endothelial cells (HUVEC); actives raise or lower the signal. An outline of the steps: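 Endothelial cells from human umbilical vein are treated with test chemical; after 24 h, HLA-DR levels are measured by ELISA. Data are fitted in both directions using DMSO as the baseline.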

Read-out in test [13]: Interleukin-8 (IL8), CXCL8 (gene 3576)
Description: BSK_3C_IL8: BioMAP Diversity Plus: 3C Assay for Interleukin-8 (IL8) Biomarker Activity (AID 2283020; active = hit-call score of the fitted dose curve at least 0.9, where 1 is the maximum; inactive = score below 0.9). Particulars: primary human endothelial cells (HUVEC); actives raise or lower the signal. An outline of the steps:
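Primary human umbilical vein endothelial cells were dosed for 24 h. IL-8 was quantified by ELISA and fitted bidirectionally against DMSO. Cytotoxicity was assessed in parallel cultures by SRB staining at 560 nm.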

For test [14], the target named is human RAR-related Orphan Receptor gamma (RORg), RORC (gene 6097) (UniProt P51449). Description: ATG_RORg_TRANS: Attagene TRANS-FACTORIAL HepG2 Assay for human RAR-related Orphan Receptor gamma (RORg) (AID 2283011). An outline of the steps: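 Activity is scored as increase in GAL4-UAS reporter mRNA over DMSO, detected by fluorescent RT-PCR and capillary electrophoresis in HepG2 cells transiently expressing a RORg-Gal4 chimera, 24 h after dosing.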
human RAR-related Orphan Receptor gamma (RORg), RORC (gene 6097), sequence (P51449 whole entry, looked up, the tested form may be a part): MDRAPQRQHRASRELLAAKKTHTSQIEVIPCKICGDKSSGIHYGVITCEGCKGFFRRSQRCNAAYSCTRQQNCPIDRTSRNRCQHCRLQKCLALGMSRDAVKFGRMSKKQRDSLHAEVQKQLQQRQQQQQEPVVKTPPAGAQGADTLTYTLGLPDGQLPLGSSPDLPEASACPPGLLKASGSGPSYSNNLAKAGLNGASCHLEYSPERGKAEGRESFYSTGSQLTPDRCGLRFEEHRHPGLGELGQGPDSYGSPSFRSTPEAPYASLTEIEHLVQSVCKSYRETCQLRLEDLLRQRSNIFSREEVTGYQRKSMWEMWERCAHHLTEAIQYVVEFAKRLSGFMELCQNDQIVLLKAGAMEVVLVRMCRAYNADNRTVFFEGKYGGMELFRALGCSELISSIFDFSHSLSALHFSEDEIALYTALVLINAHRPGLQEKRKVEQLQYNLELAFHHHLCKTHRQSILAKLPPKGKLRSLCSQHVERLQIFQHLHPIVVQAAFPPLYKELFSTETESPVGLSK

The target in test [15] is Retinoic acid receptor RXR-alpha (Homo sapiens) (UniProt P19793). As to the kind of experiment: ATG_RXRa_TRANS: Attagene TRANS-FACTORIAL HepG2 Assay for human Retinoid X Receptor alpha (RXRa) (AID 2283012). Summed up:
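HepG2 cells transiently transfected with GAL4-UAS reporter units and chimeric RXRa-Gal4 protein, treated 24 h. Reporter mRNA measured by RT-PCR, fluorescent labelling, HpaI digestion and capillary electrophoresis. Induction fitted against DMSO.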

Test [16] addresses human Retinoic Acid Receptor beta (RARb), RARB (gene 5915) (UniProt P10826). Description: ATG_RARb_TRANS: Attagene TRANS-FACTORIAL HepG2 Assay for human Retinoic Acid Receptor beta (AID 2283004). Summed up:
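HepG2, transient MRTU transfection, NR–Gal4 chimera, 24 h treatment; RT-PCR plus CE fluorescence detection of reporter mRNA; gain of signal vs DMSO.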

Test [17] addresses human Retinoid X Receptor beta (RXRb), RXRB (gene 6257) (UniProt P28702). As to the kind of experiment: ATG_RXRb_TRANS: Attagene TRANS-FACTORIAL HepG2 Assay for human Retinoid X Receptor beta (RXRb) (AID 2283013). Summed up:
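HepG2 cells were transiently transfected with multiplexed GAL4-UAS reporters and a chimeric RXRb-Gal4 construct, then exposed for 24 h. Reporter mRNA was quantified by RT-PCR, FAM labeling, HpaI digestion and capillary electrophoresis; gain of signal was scored against DMSO.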

Test [18] concerns the target human Thyroid Receptor alpha (THRa1), THRA (gene 7067) (UniProt P10827). As to the kind of experiment: ATG_THRa1_TRANS: Attagene TRANS-FACTORIAL HepG2 Assay for human Thyroid Receptor alpha (THRa1) (AID 2283014). An outline of the steps:
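First, HepG2 cells receive multiple GAL4-UAS reporter units and the chimeric receptor. They are then dosed for 24 h, after which RNA is reverse-transcribed, amplified, labelled, HpaI-cut and sized by capillary electrophoresis; gain relative to DMSO is scored.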

The structures appear in SMILES notation. Records with an inconclusive call do not appear. Active and inactive are the calls of the source. The calls were made as follows, unless noted: active = hit-call score of the fitted dose curve at least 0.9, where 1 is the maximum; inconclusive = response in the unintended direction; inactive = score below 0.9.

Retinoic acid receptor RXR-alpha (Homo sapiens), sequence (P19793 whole entry, looked up, the tested form may be a part): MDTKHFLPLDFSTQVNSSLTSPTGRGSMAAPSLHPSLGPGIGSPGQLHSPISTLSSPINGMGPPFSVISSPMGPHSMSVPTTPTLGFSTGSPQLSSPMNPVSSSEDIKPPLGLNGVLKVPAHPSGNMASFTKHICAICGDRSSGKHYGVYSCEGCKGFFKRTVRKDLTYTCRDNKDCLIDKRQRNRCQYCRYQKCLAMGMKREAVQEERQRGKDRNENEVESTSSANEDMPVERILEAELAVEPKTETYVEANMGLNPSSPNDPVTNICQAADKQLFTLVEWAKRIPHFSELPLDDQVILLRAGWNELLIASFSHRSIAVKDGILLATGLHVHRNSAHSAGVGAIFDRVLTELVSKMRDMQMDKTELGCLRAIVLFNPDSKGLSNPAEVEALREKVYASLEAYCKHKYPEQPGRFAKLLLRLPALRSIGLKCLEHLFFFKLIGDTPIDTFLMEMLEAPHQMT
human Peroxisome Proliferator-activated Receptor delta (PPARd), PPARD (gene 5467), sequence (Q03181 whole entry, looked up, the tested form may be a part): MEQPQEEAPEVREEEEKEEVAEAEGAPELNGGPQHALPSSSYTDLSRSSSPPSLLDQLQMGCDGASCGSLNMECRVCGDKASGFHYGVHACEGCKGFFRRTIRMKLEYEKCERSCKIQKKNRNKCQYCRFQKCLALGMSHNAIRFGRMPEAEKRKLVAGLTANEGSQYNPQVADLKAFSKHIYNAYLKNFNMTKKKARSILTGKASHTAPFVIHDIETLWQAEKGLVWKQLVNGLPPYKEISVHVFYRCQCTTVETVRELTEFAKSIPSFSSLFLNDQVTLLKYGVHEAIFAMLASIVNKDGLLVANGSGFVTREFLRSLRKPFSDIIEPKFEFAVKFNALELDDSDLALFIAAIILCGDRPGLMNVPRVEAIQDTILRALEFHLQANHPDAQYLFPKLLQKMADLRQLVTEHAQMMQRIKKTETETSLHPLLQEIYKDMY
human Retinoid X Receptor beta (RXRb), RXRB (gene 6257), sequence (P28702 whole entry, looked up, the tested form may be a part): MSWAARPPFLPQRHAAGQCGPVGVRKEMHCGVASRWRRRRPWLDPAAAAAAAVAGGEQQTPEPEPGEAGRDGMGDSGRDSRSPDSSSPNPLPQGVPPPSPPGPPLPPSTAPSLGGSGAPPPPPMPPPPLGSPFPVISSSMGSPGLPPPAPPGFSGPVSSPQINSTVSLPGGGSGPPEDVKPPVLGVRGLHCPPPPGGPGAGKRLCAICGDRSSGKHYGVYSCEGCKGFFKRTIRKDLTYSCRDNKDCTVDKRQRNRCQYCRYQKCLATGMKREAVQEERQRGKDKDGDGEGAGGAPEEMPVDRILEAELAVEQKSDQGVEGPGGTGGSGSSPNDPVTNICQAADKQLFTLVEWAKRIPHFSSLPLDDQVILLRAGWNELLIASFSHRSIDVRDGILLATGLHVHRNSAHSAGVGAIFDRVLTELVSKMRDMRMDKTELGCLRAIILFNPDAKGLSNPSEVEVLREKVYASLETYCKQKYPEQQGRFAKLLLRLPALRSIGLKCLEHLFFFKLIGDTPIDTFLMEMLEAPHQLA
human Thyroid Receptor alpha (THRa1), THRA (gene 7067), sequence (P10827 whole entry, looked up, the tested form may be a part): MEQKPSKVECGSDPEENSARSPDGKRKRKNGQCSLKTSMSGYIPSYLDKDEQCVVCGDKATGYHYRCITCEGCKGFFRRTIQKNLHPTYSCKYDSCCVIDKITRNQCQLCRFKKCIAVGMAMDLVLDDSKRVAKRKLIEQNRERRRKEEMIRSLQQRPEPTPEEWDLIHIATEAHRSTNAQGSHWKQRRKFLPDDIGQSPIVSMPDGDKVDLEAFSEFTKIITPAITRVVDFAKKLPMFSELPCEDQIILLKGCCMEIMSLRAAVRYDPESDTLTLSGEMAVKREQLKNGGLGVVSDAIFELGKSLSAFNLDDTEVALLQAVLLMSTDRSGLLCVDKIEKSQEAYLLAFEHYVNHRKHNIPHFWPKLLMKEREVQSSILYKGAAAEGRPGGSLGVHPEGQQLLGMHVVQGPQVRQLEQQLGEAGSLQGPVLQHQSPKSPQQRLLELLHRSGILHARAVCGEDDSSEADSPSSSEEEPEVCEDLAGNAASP
E-selectin (Homo sapiens), sequence (P16581 whole entry, looked up): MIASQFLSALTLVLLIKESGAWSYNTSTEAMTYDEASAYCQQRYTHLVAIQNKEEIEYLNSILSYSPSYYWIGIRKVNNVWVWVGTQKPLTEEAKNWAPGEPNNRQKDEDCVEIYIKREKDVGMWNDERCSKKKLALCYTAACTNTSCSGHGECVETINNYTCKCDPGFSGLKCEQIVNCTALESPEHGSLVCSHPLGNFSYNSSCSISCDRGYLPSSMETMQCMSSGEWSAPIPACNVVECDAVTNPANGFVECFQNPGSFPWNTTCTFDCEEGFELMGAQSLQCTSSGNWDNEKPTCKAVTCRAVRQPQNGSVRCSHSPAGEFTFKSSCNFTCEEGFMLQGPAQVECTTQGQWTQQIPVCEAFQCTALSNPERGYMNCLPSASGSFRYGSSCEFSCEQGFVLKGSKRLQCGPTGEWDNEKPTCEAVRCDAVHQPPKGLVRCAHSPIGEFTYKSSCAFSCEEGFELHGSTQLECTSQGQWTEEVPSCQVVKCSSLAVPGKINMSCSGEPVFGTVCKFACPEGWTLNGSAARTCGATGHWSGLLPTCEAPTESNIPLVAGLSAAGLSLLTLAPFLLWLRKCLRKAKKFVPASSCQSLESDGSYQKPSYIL

With `Nc1ccc(S(N)(=O)=O)cc1`, the compound was classed as inactive in test [1] and in [2].

With `O=C1OC2(c3cc(Br)c(O)c(Br)c3Oc3c2cc(Br)c(O)c3Br)c2c(Cl)c(Cl)c(Cl)c(Cl)c21`, the result in test [3] and in test [7] was inactive. Further, the AC50 in [4] was 7.39 µM (active); in test [5], 8.03 µM (active); in test [6], 34.7 µM (active); in [2] it was 4.84 µM (active); in test [8], 5.06 µM (active); in [9], 0.967 µM (active). For the same compound, the AC50 was 4.82 µM (active) in test [10], 1.57 µM (active) in test [11], 2.68 µM (active) in test [12] and 13.2 µM (active) in test [13].

`S=C(S)NCCNC(=S)S`: the call in test [1], in test [6], in [14] and in test [15] was inactive.

As for `CCCC(=O)C(C)=O`, the outcome in [1], in test [2], in test [7] and in test [14] was inactive.

As to `CC(=O)C(=O)O`, the compound was called inactive in test [3], in test [16], in test [2], in test [7], in [14] and in test [15]. Moreover, the compound was called inactive in test [17].

For the compound `CC1=CCC2C(C1)C2(C)C` (stereo not given), the result in test [3], in test [6], in test [14], in test [15], in [17] and in test [18] was inactive. For the same compound, in test [2], the AC50 is 10.7 µM (active).

On to `CO[Si](C)(OC)c1ccccc1`, for which the compound was called inactive in test [3], in test [6] and in test [7]. The AC50 in [2] is 2.73 µM (active).

Take `C[C@]12CC[C@H]3[C@@H](CCC4=CC(=O)CC[C@@]43C)[C@@H]1CC[C@@H]2C(=O)CO`: the outcome in [3], in test [6], in test [15] and in [18] was inactive. In addition, the AC50 in test [2] was 2.12 µM (active).
